Here are results for 40 compounds from PubChem BioAssay.

A number with no mark means an inactive call. Active and inactive are the calls of the source. Rule as the data show it: active = inhibition above about 33%; inactive = the rest.

This test is described as follows: compounds suppressing VP16-driven luciferase signal – cell-based, luminescence, high throughput, counter-screen for LRH-1 inverse agonist project (AID 651615). Conditions: Gal4-VP16 luciferase reporter cells, at 3.6 µM, active compounds read high.
As for `Cc1ccc(/C=C2\SC(=S)N(c3c(C)n(C)n(-c4ccccc4)c3=O)C2=O)cc1`, the inhibition is -2.06%.
For the compound `O=C(COc1ccc2ccc(=O)oc2c1)Nc1ccc(N2CCOCC2)cc1`, the inhibition was -5.4%.
Turning to `Cc1nn(Cc2ccc(Cl)cc2)c(C)c1NC(=O)c1cc(C(C)C)on1`, the inhibition is 16%.
The figure for `Oc1cccc(Nc2nc(-c3ccccc3Cl)nc3ccccc23)c1` is -9.51%; for `CCC(c1nnnn1-c1c(C)cccc1C)N1CCN(c2ccc(C(F)(F)F)cc2[N+](=O)[O-])CC1` (stereo not given) it is 10%; for `CCC(=O)N1CCN(c2cc(NCC3CCCO3)c(F)cc2[N+](=O)[O-])CC1` (stereo not given) it is 0.55%.
Regarding `O=C(NNc1ccccc1)C(=O)NNS(=O)(=O)c1ccc([N+](=O)[O-])cc1`, the inhibition was 20.1%.
For `Cc1ccc(Cn2cnc3ccccc32)cc1C`, the inhibition is 7.91%.
Regarding `O=C(CN1C(=O)NC2(CCOc3ccccc32)C1=O)Nc1cccc([N+](=O)[O-])c1` (stereo not given), the inhibition was -15.2%.
For `Cc1c(Cl)cccc1NC(=O)CS(=O)(=O)c1ccccc1`, the inhibition is -1.09%.
The figure for `NNC(=O)C(Cc1ccc(O)cc1)N1Cc2ccccc2C1=O` (stereo not given) is 1.55%; for `CNC(=S)N/N=C/c1cn(Cc2ccc(C)cc2)c2ccccc12` it is 1.56%.
In the case of `Cc1ccsc1CNc1ncnc2ccc(-c3c(C)noc3C)cc12`, the inhibition was -142%.
As for `N#Cc1c2ccc([N+](=O)[O-])cc2[n+]([O-])n1-c1ccccc1`, the inhibition was -21.2%.
On to `O=[N+]([O-])c1ccc(N2CCN(Cc3ccccc3)CC2)c2c1no[n+]2[O-]`, for which the inhibition was 25.3%.
With `Cc1sc2ncnc(NCC(O)c3ccc([N+](=O)[O-])cc3)c2c1C` (stereo not given), the inhibition was 42.1% (active).
The figure for `COc1ccc(NC(=O)CSc2ncnc3[nH]ncc23)cc1` is -6.96%.
`CN(CC(=O)Nc1ccc(N2CCOCC2)cc1)CC(=O)Nc1ccc(N2CCOCC2)cc1`: the inhibition is -8.87%.
As to `CCOc1ccc(NC(=O)Cn2cc(C(C)=O)c3ccccc32)cc1`, the inhibition was 41.9% (active).
For `O=C(CSc1nccc(=O)[nH]1)Nc1ccc(N2CCOCC2)cc1`, the inhibition was -3.99%.
The figure for `N#CCSc1ccccc1NC(=O)CN1C(=O)C2CC=CCC2C1=O` (stereo not given) is -7.26%.
Regarding `CS(=O)(=O)N1CCN(c2ccc(NC(=O)CSc3nnc(-c4ccco4)o3)cc2)CC1`, the inhibition is -2.76%.
Turning to `COc1cc(-c2cc(C(=O)Nc3ccncc3)c3ccccc3n2)cc(OC)c1OC`, the inhibition is -10.9%.
Take `COc1cc2nc(/C=C/c3cc(OC)c(OC)c(OC)c3)sc2cc1SC`: the inhibition was -2.8%.
Regarding `Cn1c(=O)n(C)c2cc(NC(=O)CCl)ccc21`, the inhibition was -101%.
For the compound `Cn1c(=O)c2c(nc(CN3CCOCC3)n2CC(=O)c2ccccc2)n(C)c1=O`, the inhibition was 5.48%.
Under `Cc1cc(/C=N/n2cnnc2)c(C)n1-c1ccc(OCc2ccc(Cl)cc2)cc1` stands 31.2% (active).
The figure for `O=C(NCc1cccnc1)c1cccc2c1C(=O)N(C1CCCCC1)C2` is -8.24%.
On to `Cc1cccc(NC(=O)CSc2ccc(-c3ccco3)nn2)c1C`, for which the inhibition was -3.56%.
Consider `O=C(N/N=C/c1ccc(Sc2ccccn2)o1)c1cccc([N+](=O)[O-])c1`, for which the inhibition was 10.4%.
Take `Cc1cc(C)nc(NC(=O)c2ccc([N+](=O)[O-])o2)n1`: the inhibition is -11.8%.
On to `O=C(Nc1cccc(NC(=O)c2ccc([N+](=O)[O-])o2)c1)c1ccco1`, for which the inhibition was -8.09%.
The figure for `CCCCc1c(O)nc(SCC(=O)Nc2ccc3c(c2)CCC3)[nH]c1=O` is 0.43%.
For `CN(Cc1cccs1)c1nc(-c2cccnc2)nc2ccccc12`, the inhibition is 5.14%.
Under `Cc1cc(O)c(NC(=O)c2cc([N+](=O)[O-])ccc2Cl)cc1C` stands -8.66%.
For the compound `O=C(NNc1ccc([N+](=O)[O-])cc1[N+](=O)[O-])c1ccco1`, the inhibition was 3.35%.
For `Cc1ccc(-n2c(SCC(=O)NCc3ccco3)nc3sc4c(c3c2=O)CC(C)(C)SC4)cc1`, the inhibition is 6.61%.
Regarding `S=C(Nc1cccnc1)Nc1cccc2cnccc12`, the inhibition is 17%.
Take `O=C(COC(=O)c1ccc(Br)o1)Nc1ccc2c(c1)OCCO2`: the inhibition is 1.94%.
Regarding `Cc1cc(OCC(=O)Nc2ccc(OCc3ccccc3)cc2)nc(C(C)C)n1`, the inhibition was 15.2%.
